An excerpt weighted towards active compounds, which were near 2.4% of everything screened.
eIF4E-4G inh: inhibitors of eIF4E and eIF4G interaction in translation initiation. 220,000 compounds, 0.37% hits. inhibition, % at 21.7 µM. TR-FRET eIF4E-eIF4GI(517-606) binding, 2 h;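 active = inhibition above about 30%, limit read from the data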;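 note: 0% = full FRET control wells and 100% = background wells lacking eIF4GI fragment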
PERK inh: blocks human PERK kinase; CHO PERK-DD fusion, SEAP luminescence translation reporter; inhibition, % at 5.6 µM; 220,000 compounds, 0.17% hits; AID 1416;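 active = inhibition above the mean inhibition of all tested compounds plus 3 SD, set separately per screening campaign, cut at about 2.9% in these data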;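 note: PERK kinase domain activated by AP20187 dimerizer at 100 nM; 0% = DMSO with dimerizer and 100% = rapamycin at 8.4 µM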
PABP polyA inh: PABP-poly(A) binding inhibition; PABP-poly(A) RNA binding, fluorescence polarization; inhibition, % at 35 µM; 290,000 compounds, 1% hits; AID 2014;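 note: calls also rest on retests at 20 µM and on dose response follow-up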
PABP1 MLLE inh: inhibitors of microRNA-mediated deadenylation, human PABP1 MLLE binding; inhibition, % at 20 µM; 360,000 compounds, 0.36% hits; AID 588489; GST-MLLE / FITC-PAM2 fluorescence polarization; P11940; in the data active = inhibition above about 35%, passing the limit was not always enough;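 note: plate controls were DMSO wells with GST-MLLE for no effect and wells lacking GST-MLLE protein for full effect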
eIF4H FP inh: inhibitors of RNA binding by human eIF4H; Q15056; eIF4H fluorescence polarization binding assay; inhibition, % at 35 µM; 290,000 compounds, 0.94% hits;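 note: calls also rest on retests at 20 µM and on dose response follow-up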
PfM18AAP inh: PfM18AAP enzyme inhibition | inhibition, % at 7.35 µM | 290,000 compounds, 1.2% hits | recombinant PfM18AAP, H-Glu-NHMec fluorogenic cleavage;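 active = inhibition above the campaign mean inhibition over all tested compounds plus 3 SD, cut at about 28% in these data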;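 note: 0% = plate median of test compound wells and 100% = 2 mM ZnCl2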
* = called active by the depositor; ? = inconclusive; . = no result given; + = active, no number; ! = repeats disagree. Unless noted, the rule behind the calls is not given here.

SMILES	eIF4E-4G inh	PERK inh	PABP polyA inh	PABP1 MLLE inh	eIF4H FP inh	PfM18AAP inh
C=CCN1C(=O)NC(=O)/C(=C/c2cc3c4c(c2)CCCN4CCC3)C1=O	12	1	-4	-129	77*	8
Cc1cccc(OCCn2cccc2/C=C2/C(=O)NC(=O)N(Cc3ccco3)C2=O)c1	9	0	45*	-27	53*	9
O=C1NC(=O)N(c2ccccc2)C(=O)/C1=C/c1coc2ccc(O)cc2c1=O	3	1	?	-16	?	28
O=C(O)Cn1cc(/C=C2\C(=O)NC(=O)N(c3ccc(F)cc3)C2=O)c2ccccc21	.	.	?	.	?	15
N#CCCn1cc(C(=O)Nc2ccccc2Br)c(-c2ccc3c(c2)OCCO3)n1	1	-1	120	-9	+	-5
Cc1nc2ccccc2c(=O)n1-c1ccc(-c2ccccc2)cc1	.	.	3	-11	-3	-3
O=[As](O)(O)c1ccc(N=Nc2ccc(O)cc2)cc1	1	2	7	9	-1	7
Cn1ccnc1P(=S)(c1nccn1C)N1CCOCC1	6	2	-6	37*	-11	22
O=C(O)CCn1cc(C=C2C(=O)NC(=S)NC2=O)c(-c2ccccc2)n1	8	1	7	42*	4	6
NC(=O)OCCSc1nnc(-c2cccc(C(N)=S)c2)o1	-1	1	-17	41*	2	1
Nc1ncnc2c1ccn2[C@@H]1O[C@H](CO)[C@@H](O)[C@H]1O	.	.	.	-1	.	.
Cc1cc(/C=C2\C(=O)NC(=O)N(c3ccc(Cl)cc3)C2=O)c(C)n1-c1cccc(C(=O)O)c1	.	.	42*	-11	?	12
CCN(CC)P(=O)(NC(=O)c1cccn1C)N(CC)CC	-3	0	?	-13	4.4*	-8
NC(=S)c1cn(C2OC(CO)C(O)C2O)c2ncnc(N)c12 (stereo not given)	2	3.1*	-8	43*	-3	40*
Cc1cccc(C(O)(C(=O)O)c2ccccc2)c1 (stereo not given)	.	.	.	6	.	.
NCCc1cc(O)c(O)cc1O	.	.	.	47*!	.	.
CC[n+]1c(-c2ccccc2)c2cc(N)ccc2c2ccc(N)cc21	.	.	.	79*	.	.
C[C@H]1CN([C@@H](C)CO)C(=O)CCCn2nncc2CO[C@H]1CN(C)C(=O)Oc1ccc2ccccc2c1	.	.	.	0	.	.
S=C(NCCc1ccccc1)N1Cc2ccc(Br)cc2-n2nncc2C1	.	.	.	-117	.	.
Cn1c(O)c(C(c2ccccn2)c2c(O)n(C)c(=S)n(C)c2=O)c(=O)n(C)c1=S	-8	1	31	14	57*	-7
COC(=O)C1C2c3ccccc3C(c3ccccc32)C1(C)C(=O)OC (stereo not given)	.	.	.	-2	.	.
NC(=O)Cn1cc(C=C2C(=O)NC(=O)NC2=O)c2ccccc21	.	.	?	74	?	29*
O=c1[nH]c(=O)n(-c2ccccc2)c(O)c1N=Nc1ccc(Br)cc1	-4	-1	85	-1	2.1*	6
Cc1nn(Cc2ccccc2)c(Cl)c1C(=O)OCC(=O)N1CCCC1	0	0	-10	16	-2	0
Nc1ccc2c3c(cccc13)CC2	.	2	36*	93	70*	27
SMILES	eIF4E-4G inh	PERK inh	PABP polyA inh	PABP1 MLLE inh	eIF4H FP inh	PfM18AAP inh
COC(=O)C1=Nc2ccccc2/C1=C\c1c(O)n(C)c(=O)n(C)c1=O	0	1	18*	-25	63	4
C=CCn1c(O)c(/C=C2/C=CC=N2)c(=O)[nH]c1=O	0	1	1.7*	-8	88*	6
CCCCn1c(O)c(/C=C2/C=CC=N2)c(=O)[nH]c1=O	-3	-1	-5	-7	-6	5
CC(=O)Nc1ccc(OC(=O)N(C)c2ccccc2)cc1	4	0	87	12	+	-8
Cn1cc(C(O)CN2CCCCC2)c2ccccc21 (stereo not given)	.	.	11	12	1	-5
O=C1C(Cl)=CC(=Nc2ccc(O)cc2)C=C1Cl	.	.	.	46*	.	.
Cc1cc(/C=C2\C(=O)NC(=O)N(c3cccc(F)c3)C2=O)c(C)n1-c1cc(C(=O)O)cc(C(=O)O)c1	6	1	-5	-7	103	19
N#CCCn1cc(C(=O)NCc2ccccc2)c(-c2ccc3c(c2)OCCO3)n1	-2	1	-1	7	2	7
